Compound activity from PubChem.
An excerpt weighted towards active compounds, which were near 3.3% of everything screened.
TbPYK inhibitor: T. brucei pyruvate kinase inhibition | Q57TT1 | actives 0.12% (n = 410,000) | TbPYK enzyme, Kinase-Glo Plus ATP luminescence, 45 min | AID 624173 | Potency, µM (doses to about 76.8 µM), inactives show at the top dose activity, negative = inhibition, actives largely listed as inhibitors; note: % is set by controls: 0 for no effect and ±100 for the full control effect; nearly all actives have a fitted effect of over 50% in size
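TbPYK + substrate in 50 mM TEA pH 7.2, 100 mM KCl, 10 mM MgCl2, 0.05% BSA, 0.01% Tween-20; cpd pinned; ADP 130 uM final; 45 min RT; Kinase-Glo Plus 10 min; luminescence endpoint.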
RE007 growth inh: less growth of the S. pombe RE007 Vpr strain | S. pombe RE007 Vpr strain, BacTiter-Glo ATP luminescence, 24 h | Potency, µM (titrated, usually from 92.2 µM), for inactives: at the top dose activity change, negative = less growth, most hits filed as inhibitors | actives 0.21% (n = 360,000); active = well fitted falling curve with a large enough effect; inconclusive = small, poorly fitted or top-dose-only effect; inactive = no such curve, though single readings can be large or run the other way; note: % is set by controls: 0 for no effect and ±100 for the full control effect; nearly all actives have a fitted effect of over 50% in size
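Fission yeast RE007 carrying one integrated HIV-1 vpr copy, seeded at OD 0.01 in PMG+AL medium with 23 nL pinned compound. Grown 24 h at 30 degrees; viability read by BacTiter-Glo luminescence after 5 min.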
LmPK inh: inhibitors of Leishmania mexicana pyruvate kinase; purified LmPK, Kinase-Glo ATP luminescence, 1 h; Potency, µM (titrated, usually from 57.5 µM), inactives show at the highest dose activity change, negative = inhibition, usual class: inhibitors; actives 0.37% (n = 290,000); AID 1721; note: % is set by controls: 0 for no effect and ±100 for the full control effect
Target sequence (Q27686 whole entry, looked up): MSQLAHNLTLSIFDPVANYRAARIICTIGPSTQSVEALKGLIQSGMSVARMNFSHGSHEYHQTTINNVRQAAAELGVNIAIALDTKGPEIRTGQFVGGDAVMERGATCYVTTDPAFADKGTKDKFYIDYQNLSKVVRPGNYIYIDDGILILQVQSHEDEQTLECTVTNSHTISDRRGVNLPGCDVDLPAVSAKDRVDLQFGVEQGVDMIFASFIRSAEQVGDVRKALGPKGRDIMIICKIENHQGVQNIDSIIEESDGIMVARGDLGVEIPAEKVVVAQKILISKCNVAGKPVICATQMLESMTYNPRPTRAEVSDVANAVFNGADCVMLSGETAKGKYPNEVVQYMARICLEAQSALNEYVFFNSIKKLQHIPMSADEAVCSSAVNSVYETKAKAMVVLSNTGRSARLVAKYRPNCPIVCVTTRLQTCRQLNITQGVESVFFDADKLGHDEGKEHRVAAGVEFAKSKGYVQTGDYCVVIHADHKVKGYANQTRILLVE
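Screened at intermediate enzyme activity to detect both inhibitors and activators: LmPK at 0.1 nM, with a 0.5 nM enzyme column as activation reference. PEP 0.5 mM, ADP 0.1 mM; ATP detected by luminescence after 1 h.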
SARS PLP yeast: blocks SARS-CoV papain-like protease in a yeast assay; S. cerevisiae expressing SARS-CoV PLpro, growth rescue; Potency, µM (series often up to 32.9 µM), for inactives: at the highest dose activity, positive = growth rescue, usual class: activators; actives 0.19% (n = 330,000); AID 485353; calls by dose curve; note: 0% is about no effect; nearly all actives have a fitted effect of over 55% in size
Sm TGR block: inhibitors of Schistosoma mansoni thioredoxin glutathione reductase; Q962Y6; purified TGR, DTNB reduction, TNB absorbance 405 nm; Potency, µM (doses to about 114 µM), for the others: top-dose activity change, negative = inhibition, most hits filed as inhibitors; actives 3% (n = 360,000); note: % is set by controls: 0 for no effect and ±100 for the full control effect; nearly all actives have a fitted effect of over 60% in size
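TGR 20 nM + NADPH 100 uM (dispensed conc.), cpd preinc 15 min RT; start with NADPH (500 uM addition) then DTNB (15 mM addition). Kinetic TNB absorbance, 405 nm filter. Four-parameter Hill fit across titration.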
NS1 inh: blocks influenza NS1 protein function; Potency, µM (titrated, usually from 46.1 µM), without a hit: top-dose activity, positive = more growth; actives 0.4% (n = 270,000); calls by dose curve; note: actives are rising curves; nearly all actives have a fitted effect of over 50% in size
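Recovery from NS1-induced slow growth read by OD600 in budding yeast switched to galactose assay medium (pH 6.0, -URA) at 1:100 dilution. Compound 23 nl per well; the matching strain lacking NS1 serves as control.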
* marks the source's active call; other numbers are inactive results; ? = inconclusive; nt = no result shown; [ ] = dose if it differs, or a comment. Unless noted, calls come from the whole dose curve; as a rule, active = well fitted curve in the direction sought with a large enough effect; inconclusive = small, poorly fitted or top-dose-only effect, or another doubt; inactive = no such curve, though single readings can be large; an effect the other way counts as inactive or inconclusive. Potency is the fitted concentration of half-maximal effect.

SMILES	TbPYK inhibitor	RE007 growth inh	LmPK inh	SARS PLP yeast	Sm TGR block	NS1 inh
COc1ccc(-n2c(=S)[nH]c(=O)c3cccnc32)cc1	-14%	6%	2%	2%	18µM*	3%
CCOC(=O)/C(=C\c1ccc(N2CCC(c3ccccc3)=N2)cc1)C(C)=O	6%	-11%	nt	nt	nt	nt
O=C(CSc1ccc(-c2ccco2)nn1)N1CCCC1	-20%	-13%	-13%	-1%	18µM*	nt
O=c1c2cc(F)ccc2sn1-c1ccccc1Cl	11µM*	?	nt	nt	nt	nt
CCOc1ccc(N2C(=O)CC(N3CCC(O)(c4ccc(Br)cc4)CC3)C2=O)cc1 (stereo unspecified)	2%	35µM*	5%	-33%	0%	-245%
Cc1ccc(CN2CCN(C3CCN(S(=O)(=O)N(C)C)CC3)C(=O)C2=O)cc1	-2%	nt	nt	nt	-1%	nt
CC(C)Cn1c(-c2cccc(S(=O)(=O)N3CCOCC3)c2)n[nH]c1=S	?	8%	nt	-1%	nt	nt
[Cl][Pd][Cl].[S-]C1=C2N=CN[C-]2[NH+]=C[N-]1.[S-]c1ncnc2[nH]cnc12	nt	nt	nt	nt	nt	-11%
COc1cc(/C=N/NC(=O)CNC(=O)/C=C/c2ccco2)cc(OC)c1OC	4%	1%	-7%	1%	50µM*	1%
COc1ccc(C(=O)Nc2cc(-c3cccc(C)c3)nn2-c2ccccc2)cc1	3%	nt	nt	nt	1%	nt
Cc1c(Cl)cccc1N=Cc1ccc([N+](=O)[O-])s1	-20%	16µM*	-2%	-30%	40µM*	-140%
CCc1ccc(C2=NN(S(C)(=O)=O)C(c3cccs3)C2)cc1 (stereo unspecified)	-7%	-14%	22µM*	-17%	-23%	-4%
Cc1cc(=O)oc(C)c1C(=O)NCc1ccco1	0%	-6%	3%	9%	45µM*	25%
COC(=O)C1=C(C(=O)OC)[C@]2([C@@H]3CC=CCN[C@@H](Cc4ccccc4)C(=O)N3Cc3ccccc3)C=C[C@H]1O2	-13%	5%	nt	nt	nt	nt
CC1=C(C(=O)Nc2cc(Cl)ccc2C)C2(CCCCC2)OC1=O	4%	nt	nt	nt	-15%	nt
O=C1C(=Cc2ccccc2[N+](=O)[O-])Cc2ccccc21	-5%	2.5µM*	nt	nt	nt	nt
Cc1ccc(CSc2ccc(-c3ccco3)nn2)cc1	-26%	-9%	-25%	-12%	?	18%
O=C(CSC1=NCCN1)Nc1ccccc1	nt	nt	nt	nt	nt	1%
CCc1ccc(NC(=O)CC2C(=O)N(c3cccc(C)c3)C(=O)N2Cc2cccc(OC)c2)cc1 (stereo unspecified)	-1%	nt	nt	nt	0%	nt
C=C1C(=O)O[C@H]2C[C@@H](C)[C@@H]3C=CC(=O)[C@@]3(C)C[C@H]12	-1%	-18%	0%	-1%	35µM*	-3%
O=c1[nH]c(C2CCCN(S(=O)(=O)c3ccccc3)C2)nc2c1nnn2Cc1ccccc1 (stereo unspecified)	0%	-21%	6%	0%	89µM*	-4%
O=C(Nc1ccc2c(c1)nc1n2CCOC1)c1ccco1	-15%	-5%	1%	-3%	-27%	4%
CC1CCN(N=Nc2nc3c([nH]2)c(=O)n(C)c(=O)n3C)CC1	4%	8%	nt	nt	nt	nt
CN1CCC(N(C)CC(O)c2ccccc2)CC1 (stereo unspecified)	-12%	1%	-3%	6%	13µM*	nt
O=C(NNS(=O)(=O)c1ccccc1)c1cccc(F)c1	10%	12%	28%	-13%	56µM*	-27%
SMILES	TbPYK inhibitor	RE007 growth inh	LmPK inh	SARS PLP yeast	Sm TGR block	NS1 inh
CCOC(=O)c1cnc2ccc(Br)cc2c1NCCCN1CCOCC1	3%	-6%	-3%	-4%	45µM*	-5%
CCN(CC)C(=O)CSc1nc2cc3c(cc2c(=O)n1Cc1ccc(C(=O)NCCc2ccc(OC)c(OC)c2)cc1)OCO3	-8%	nt	nt	nt	7%	nt
COc1ccc(/C=N/N=C2/NC(=O)C(CC(=O)O)S2)cc1OCc1ccc(Cl)cc1 (stereo unspecified)	?	34%	?	-16%	-3%	4%
O=C(CSc1nnc(Cc2ccccc2)o1)NCc1ccco1	5%	13%	4%	0%	45µM*	16%
Cc1cccc(-c2cc(C(=O)NCCCn3ccnc3)c3ccccc3n2)c1	nt	nt	0%	-1%	1%	-4%
CCC[C@H](Sc1nc(N)nc2nc[nH]c12)C(=O)O	nt	nt	nt	nt	nt	-3%
COC/C=C/C1=CC2=CC(=O)C(C)(OC(=O)c3cnc4ccccc4n3)C(=O)C2=CN1CCN1CCOCC1 (stereo unspecified)	-9%	-8%	-5%[11.5 µM]	-1%	14µM*	-1%
CN(C)S(=O)(=O)c1cccc(NC(=S)N2CCc3ccccc32)c1	-2%	14%	3%	-2%	?	nt
CS(=O)(=O)c1ccc(-n2nnc3ccccc32)c([N+](=O)[O-])c1	-4%	-7%	5%	2%	-1%	22%
Cc1ccc(-c2cc(C(=O)O)c3cc(Br)ccc3n2)o1	10µM*	nt	-25%	6%	2µM*	17%
O=C(SCc1cccc2ccccc12)c1ccc(Cl)cc1	nt	nt	nt	nt	nt	-3%
Cn1c(O)c(/C=N/NC(=O)c2ccncc2)c(=O)[nH]c1=S	-30%	40%	1%	0%	-26%	1%
Cc1ncc(CSc2nnnn2-c2ccccc2)c(N)n1	2%	123%	-3%	-2%	45µM*	1%
Cc1sc(-c2cc3c([nH]c2=O)CC(c2ccccc2)CC3=O)nc1-c1ccc(Cl)cc1 (stereo unspecified)	-7%	nt	nt	nt	-8%	nt
COc1ccc2cc(CCNS(=O)(=O)c3ccc(C)cc3)c(=O)[nH]c2c1	3%	nt	nt	nt	14%	nt
COC(=O)C1=C(c2ccc(C(C)=O)cc2)C[C@@H]2CC[C@H]1N2C(=O)NCCO	1%	10%	nt	-8%	0%	nt
Cc1cc(O)c(C(c2ccccc2)N2CCCCC2)c(=O)n1Cc1ccco1 (stereo unspecified)	-2%	nt	nt	nt	10µM*	nt
COc1ccc2c(c1)OC(C)(C)C(c1ccccc1)C2c1ccc(OCCN2CCCC2)cc1 (stereo unspecified)	2%	nt	nt	nt	nt	nt
CC1=C(Nc2ccc(C(=O)O)cc2)C(=O)c2ccccc2C1=O	5%	-20%	0%	-5%	22µM*	-2%
COc1ccc(N=C2NC(=O)/C(=C/c3ccco3)S2)cc1	-4%	0%	2%	-2%	32µM*	-4%
